We go through 35 compounds from PubChem BioAssay.

This assay can be described thus: binders from COS7 lysate, DM2A8 probe, primary screen, torsin A project, cell lysate, small-molecule microarray, fluorescence 635/667 (AID 1065). The conditions noted are these: higher = more signal, COS7 lysate expressing mutant human TOR1A.
Take `CC#CC(=O)Oc1ccc(Br)cc1C=CC(=O)OCC`: the composite z-score is -0.422. With `CCCC(=O)N(CCc1c[nH]c2ccccc12)[C@@H]1CC(C(=O)NCCO)=C[C@H](Oc2c(I)cc(CO)cc2OC)[C@H]1O`, the composite z-score turned out to be 0.809. For the compound `COCCOC(=O)N1C(=O)[C@@]2(c3ccccc31)[C@H](C(=O)N1CCCCCCC1)[C@H]1C(=O)O[C@H](c3ccccc3)[C@H](c3ccccc3)N1[C@@H]2c1ccc(OCCO)cc1`, the composite z-score was found to be 2.62.

For the compound `CCOC(=O)C[C@H]1[C@H](OC(=O)c2cc3ccccc3oc2=O)[C@@H](NC(=O)CC(C)C)c2cc(OCCCO)ccc2N1C(=O)c1ccccc1`, the composite z-score stood at 0.478. Consider `O=C1OCC=C[C@H]2OC34C=CCN(CCN5CCOCC5)C(=O)[C@H]3N(CCO)C(=O)[C@@H]4[C@@H]12` (stereo not given in full), for which the composite z-score was -0.483. The figure for `COCC(=C=CC[C@H](O)c1cccc(OCCO)c1)CCO` is -0.625; for `C#CCN1[C@H](/C=C/C2CC2)[C@H](Cc2ccccc2)OC(=O)[C@@H]1Cc1ccccc1` it is 0.241; for `O[C@@H](Cc1ccccc1)[C@@H](/C=C/C1CC1)NCc1cccc(Cl)c1` it is 0.0563.

For the compound `C=C(/C(=C/C[C@H](OC(C)=O)c1ccc(OCCO)cc1)c1cc(C(=O)OC)ccc1OC)C(C)C`, the composite z-score was 0.585.

Turning to `CCCC[C@@H]1C[C@H]1[C@@H](NC(=O)c1cccnc1)c1ccc(Cl)cc1`, the composite z-score is -1.02. As to `CC(C)[C@@H](C(=O)O)n1cc(C2(O)CCCCC2)nn1`, the composite z-score was -0.938.

`CC(C)CCC[C@@H](C)[C@H]1CC[C@@]2(C)C3=C(CC[C@]12C)[C@@]1(C)CC[C@H](OC(=O)c2ccc(C(F)(F)F)nc2)C(C)(C)C1CC3` (stereo not given in full): the composite z-score is 0.441. Turning to `O=C1O[C@@H](c2ccccc2)[C@@H](c2ccccc2)N2[C@@H](c3ccc(OCCO)cc3)[C@]3(C(=O)Nc4ccc(C#CC5=CCCCC5)cc43)[C@@H](C(=O)N3CCCCCCC3)[C@H]12`, the composite z-score came out at 1.51. `CC(C)NC(=O)[C@@]1(Cc2ccccc2I)c2ccccc2C(=O)N(Cc2ccccc2Cl)[C@H]1c1ccc(CO)cc1` registered a composite z-score of 0.152. Then `COc1ccc([Si](C)(C)[C@H]2[C@H](CCO)O[C@@]3(C(=O)N(Cc4ccccc4)c4ccc(N5CCCCC5=O)cc43)[C@@H]2C)cc1`, with 0.455; and `COc1ccc([C@H]2C[C@H]3C(Br)=C[C@@]2(CO)C(=O)[C@]32CO2)cc1`, with -0.512.

`CO[C@H]1O[C@H](CO)[C@@H](OC(=O)Nc2ccc(Oc3ccccc3)cc2)[C@H](OC(=O)Nc2ccc3c(c2)OCO3)[C@@H]1OC(=O)Nc1ccc2c(c1)OCO2` showed a composite z-score of 0.333. `O=C(NC1CC1)[C@@H]1c2ccccc2C(=O)N(C2Cc3ccccc3C2)[C@H]1c1ccc(CO)cc1` registered a composite z-score of 0.847.

The compound `CC(C)=CCCC(C)=CC(O)C1C=CC2C(=O)N(c3ccccc3)C(=O)C2N1Nc1ccc(C(C)C)cc1` (stereo not given) gave a composite z-score of -0.687. Then `C=CC[C@]1(C(N)=O)N=C(c2ccc(OCCCO)cc2)O[C@H]1c1ccccc1`, with -0.148.

`COc1cc2c(cc1O)C(c1cccs1)N(Cc1cccc(OC(F)(F)F)c1)CC2` (stereo not given) yielded a composite z-score of 0.61. Regarding `C=C(CCCC)C(=O)CC[C@@H](OC(C)=O)c1ccc(CO)o1`, the composite z-score worked out at 0.349.

The compound `O=C(CS)NCCCCCNC(=O)[C@H]1C[C@H]2C(=O)NCC(=O)N2[C@H]1c1ccc(O)cc1` had a composite z-score of 0.354. In turn, `COC(=O)[C@H](Cc1ccccc1)N[C@H](/C=C/C1CC1)[C@@H](O)Cc1ccccc1` showed a composite z-score of 0.1. For `C=C(CCCC)C(=O)CC[C@H](OC(=O)c1cccnc1)c1ccc(OCCO)cc1`, the composite z-score is 1.4. Take `O=C1O[C@@H](c2ccccc2)[C@@H](c2ccccc2)N2[C@@H](c3ccccc3OCCO)[C@]3(C(=O)Nc4ccc(C#CC5(O)CCCCCC5)cc43)[C@@H](C(=O)N3CCN(c4ncccn4)CC3)[C@H]12`: the composite z-score amounted to 0.432.

Take `C=CCN1C(=O)[C@]2(O[C@H](CCO)[C@@H]([Si](C)(C)c3ccc(OC)cc3)[C@@H]2C)c2cc(N(C=O)c3ccccc3)ccc21`: the composite z-score was 0.109. As to `C=C(C(=O)CC[C@H](OC(C)=O)c1ccccc1OCCO)C(C)C`, the composite z-score is -1.03. `COC(=O)[C@@]1(Cc2ccc(OC)cc2)[C@H]2c3cc(C(=O)N4CCCC4)n(Cc4nc5ccccc5[nH]4)c3C[C@H]2CN1C(=O)c1ccccc1` displayed a composite z-score of 0.572.

The compound `CC(c1ccccc1)C(O)C1C=CC2C(=O)N(c3ccccc3)C(=O)C2N1Nc1ccccc1` (stereo not given) yielded a composite z-score of 0.2.

`CCCC[C@H]1C[C@@H]1[C@@H]1N(P(=O)(c2ccccc2)c2ccccc2)C[C@@](O)(c2ccccc2)CC12CC2`: the composite z-score is -0.152. In turn, `COCC(=C=CC[C@H](O)c1ccccc1OCCO)CCO` had a composite z-score of 0.32. The figure for `O=C1C[C@@](C(=O)NCc2ccccc2)(c2ccc([N+](=O)[O-])cc2)[C@@H](c2ccc(CO)cc2)N1CC12CC3CC(CC(C3)C1)C2` is 0.447.

Regarding `COC(=O)c1c(CC[C@@H](CO)NC(=O)N[C@H](Cc2ccccc2)Cn2cc(-c3ccccn3)nn2)oc(C(C)=O)c1C(=O)OC`, the composite z-score worked out at 0.0467. `COC(=O)[C@]1(CCC(=O)OC(C)(C)C)N=C(c2ccc(OCCCO)cc2)O[C@@H]1c1ccccc1` showed a composite z-score of -0.522.
